# Measurements: PubChem BioAssay
# Activity calls are given as the source filed them.
# Legend:
# [1] = optical density shifts of acrAB sulA E. coli – strain DRC41, OD650, 48 h, E. coli filamentation inducer project, primary screen (AID 1152); settings: higher = more signal, called active from +8 up or from −8 down;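 also: E. coli MC1000 strain DRC41 lacking acrAB efflux pump and sulA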
# [2] = probe aLefty1 binding on compound microarray – biochemical, small-molecule microarray, 635/667 nm fluorescence, primary screen (AID 1153); settings: higher = more signal;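 also: score merges spot fluorescence with signal-to-noise ratio from the scanned slide images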
# [3] = plasmodial surface anion channel blockers, osmotic lysis – cell-based, P. falciparum Indochina, OD700, 1 h, primary screen (AID 1154); settings: P. falciparum Indochina infected RBC osmotic lysis, higher = more signal, called active from +8 up or from −8 down
# [4] = plasmodial surface anion channel blockers, osmotic lysis – cell-based, P. falciparum Indochina, OD700, 2 h, primary screen (AID 1155);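 also: lysis reports solute entry through the parasite surface anion channel PSAC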; settings: P. falciparum Indochina infected erythrocytes, higher = more signal, called active from +8 up or from −8 down
# [5] = changes in parasitized red cell lysis, either direction – P. falciparum Indochina, OD700, 3 h, PSAC antagonist project, primary screen (AID 1156); settings: P. falciparum-infected erythrocytes, osmotic lysis, higher = more signal, called active from +8 up or from −8 down
# [6] = plasmodial surface anion channel blockers, osmotic lysis – cell-based, P. falciparum Indochina, OD700, 18 h, primary screen (AID 1157); settings: P. falciparum Indochina infected erythrocytes, osmotic lysis OD700, 18 h; higher = more signal, called active from +8 up or from −8 down
# [7] = S6 kinase pathway phospho-S6 level changes – cell-based, A549, cytoblot, luminescence, serum-stimulated, primary screen (AID 1158); settings: 5 h, higher = more signal;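 also: serum-stimulated A549 lung adenocarcinoma cells; signal is phosphorylated S6 detected by cytoblot immunostaining with HRP secondary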
# [8] = biological target: NADPH oxidase 2 (Homo sapiens) (UniProt P04839); assay: compounds shifting NOX2 Amplex Red fluorescence – cell-based, HEK293-NOX2, PMA-stimulated, NOX inhibitor project, primary screen (AID 1159); settings: 45 min, higher = more signal, called active from +8 up or from −8 down; also: test concentration not given here
# Sequence of NADPH oxidase 2 (Homo sapiens) (P04839 whole entry, looked up): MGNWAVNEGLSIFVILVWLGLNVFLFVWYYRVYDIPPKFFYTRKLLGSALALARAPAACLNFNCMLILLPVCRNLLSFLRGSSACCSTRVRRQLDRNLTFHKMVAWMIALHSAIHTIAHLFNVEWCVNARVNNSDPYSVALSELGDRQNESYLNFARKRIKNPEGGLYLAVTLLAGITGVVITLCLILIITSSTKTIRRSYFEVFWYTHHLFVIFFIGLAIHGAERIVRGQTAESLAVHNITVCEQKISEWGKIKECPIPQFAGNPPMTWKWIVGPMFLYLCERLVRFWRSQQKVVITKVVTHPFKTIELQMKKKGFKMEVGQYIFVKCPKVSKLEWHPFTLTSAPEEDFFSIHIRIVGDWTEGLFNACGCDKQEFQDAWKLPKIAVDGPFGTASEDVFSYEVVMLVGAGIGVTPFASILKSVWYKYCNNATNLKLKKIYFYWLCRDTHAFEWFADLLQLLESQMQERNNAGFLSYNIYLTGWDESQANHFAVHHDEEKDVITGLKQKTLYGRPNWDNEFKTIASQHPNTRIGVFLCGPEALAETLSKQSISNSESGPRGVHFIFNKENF
# [9] = biological target: NADPH oxidase 4 (Homo sapiens) (UniProt Q9NPH5); assay: compounds shifting NOX4 Amplex Red fluorescence – cell-based, HEK293-NOX4, tetracycline-induced, NOX inhibitor project, primary screen (AID 1160); settings: HEK293-NOX4, Amplex Red H2O2 fluorescence, 45 min; higher = more signal, called active from +8 up or from −8 down
# Sequence of NADPH oxidase 4 (Homo sapiens) (Q9NPH5 whole entry, looked up): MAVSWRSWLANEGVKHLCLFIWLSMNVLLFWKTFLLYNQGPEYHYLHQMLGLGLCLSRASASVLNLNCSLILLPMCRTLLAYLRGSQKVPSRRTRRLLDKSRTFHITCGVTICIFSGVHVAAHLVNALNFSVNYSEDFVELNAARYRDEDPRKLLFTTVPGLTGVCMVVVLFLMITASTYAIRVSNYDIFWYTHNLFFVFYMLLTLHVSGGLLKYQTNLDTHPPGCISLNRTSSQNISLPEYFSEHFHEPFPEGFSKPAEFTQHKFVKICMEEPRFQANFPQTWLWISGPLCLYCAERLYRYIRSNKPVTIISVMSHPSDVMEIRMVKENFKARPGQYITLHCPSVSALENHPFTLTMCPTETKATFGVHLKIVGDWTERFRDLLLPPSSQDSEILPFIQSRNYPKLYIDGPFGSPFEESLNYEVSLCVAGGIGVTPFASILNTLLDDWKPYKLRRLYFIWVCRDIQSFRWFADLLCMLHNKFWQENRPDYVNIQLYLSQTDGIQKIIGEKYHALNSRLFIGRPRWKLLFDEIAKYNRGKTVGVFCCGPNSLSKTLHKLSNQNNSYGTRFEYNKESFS
# [10] = biological target: NADPH oxidase 5 (Homo sapiens) (UniProt Q96PH1); assay: compounds shifting NOX5 Amplex Red fluorescence – cell-based, HEK293-NOX5, NOX inhibitor project, primary screen (AID 1161); settings: HEK293-NOX5, ionomycin, 45 min, higher = more signal
# Sequence of NADPH oxidase 5 (Homo sapiens) (Q96PH1 whole entry, looked up): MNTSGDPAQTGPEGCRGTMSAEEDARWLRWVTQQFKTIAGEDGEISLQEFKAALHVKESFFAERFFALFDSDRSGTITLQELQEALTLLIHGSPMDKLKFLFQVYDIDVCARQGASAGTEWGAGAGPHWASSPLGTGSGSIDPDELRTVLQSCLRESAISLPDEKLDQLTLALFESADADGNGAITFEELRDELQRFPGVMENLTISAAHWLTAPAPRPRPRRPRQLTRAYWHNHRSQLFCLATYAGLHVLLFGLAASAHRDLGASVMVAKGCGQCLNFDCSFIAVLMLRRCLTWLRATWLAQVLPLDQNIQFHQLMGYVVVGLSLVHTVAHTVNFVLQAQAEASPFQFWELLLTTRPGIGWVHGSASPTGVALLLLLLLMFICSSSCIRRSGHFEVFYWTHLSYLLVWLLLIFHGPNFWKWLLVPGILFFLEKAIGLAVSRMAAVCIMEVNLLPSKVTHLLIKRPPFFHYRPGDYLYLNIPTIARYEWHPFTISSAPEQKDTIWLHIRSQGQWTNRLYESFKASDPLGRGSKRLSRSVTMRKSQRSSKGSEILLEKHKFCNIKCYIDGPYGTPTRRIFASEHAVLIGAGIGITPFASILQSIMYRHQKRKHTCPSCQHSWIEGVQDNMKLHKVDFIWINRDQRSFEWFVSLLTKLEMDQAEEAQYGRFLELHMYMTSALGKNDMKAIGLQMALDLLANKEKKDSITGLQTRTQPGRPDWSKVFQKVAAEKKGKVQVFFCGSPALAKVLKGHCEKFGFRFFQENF
Compound,z-score [1],composite z-score [2],z-score [3],z-score [4],z-score [5],z-score [6],z-score [7],z-score [8],z-score [9],z-score [10]
O=C(NCc1ccc(F)cc1)[C@H]1C[C@H]2C(=O)NCC(=O)N2[C@H]1c1ccc(O)cc1,0.357 (inactive),0.239,1.11 (inactive),0.285 (inactive),-2.04 (inactive),0.4 (inactive),-0.337,0.992 (inactive),0.558 (inactive),0.693
C=C[C@H](C)[C@H](OC(=O)Nc1ccc(SC)cc1)c1ccc(OCCO)cc1,-1.79 (inactive),0.329,27.6 (active),15.6 (active),1.91 (inactive),0.184 (inactive),1.58,-0.831 (inactive),-0.356 (inactive),-0.756
Oc1ccc2cc[n+](Cc3cc4c(cc3Br)OCO4)cc2c1,1.27 (inactive),-0.196,2.67 (inactive),0.864 (inactive),-0.655 (inactive),0.474 (inactive),0.122,-0.546 (inactive),-0.154 (inactive),0.389
CCCCCN1CC=CC23O[C@@H]4/C=C\CCC(C)OC(=O)C4[C@H]2C(=O)N(C(CO)C(C)C)[C@@H]3C1=O (stereo not given in full),1.66 (inactive),-0.106,1.38 (inactive),0.881 (inactive),1.2 (inactive),0.699 (inactive),-0.0209,1.36 (inactive),-0.231 (inactive),1.86
CC(C)C(CO)N1C(=O)[C@@H]2[C@H]3C(=O)OCC=C[C@H]3OC23C=CCN(c2ccc(Cl)cc2)C(=O)[C@@H]13 (stereo not given in full),0.284 (inactive),-0.0642,0.0695 (inactive),0.406 (inactive),1.06 (inactive),0.035 (inactive),-0.4,1.1 (inactive),0.164 (inactive),1.78
C=CCNC(=O)[C@@H]1[C@H]2C(=O)O[C@H](c3ccccc3)[C@H](c3ccccc3)N2[C@H](c2ccccc2OCCO)[C@@]12C(=O)Nc1ccc(C#CCC(C(=O)OC)C(=O)OC)cc12,-0.79 (inactive),0.666,4.93 (inactive),1.81 (inactive),0.622 (inactive),1.36 (inactive),-0.304,0.21 (inactive),0.161 (inactive),1.98
CCOC(=O)C[C@H]1[C@H](OC(=O)Cc2ccc3c(c2)OCO3)[C@@H](NC(=O)C2CCCCC2)c2cc(OCCCO)ccc2N1C(=O)c1ccccc1,2.81 (inactive),-0.06,1.27 (inactive),0.569 (inactive),-0.481 (inactive),0.0872 (inactive),0.524,-0.233 (inactive),0.636 (inactive),-0.206
CC(=O)N1CC2(CC2)CC1c1ccccc1 (stereo not given),-1.35 (inactive),0.433,-0.0747 (inactive),0.635 (inactive),0.539 (inactive),0.715 (inactive),-0.0482,-0.328 (inactive),-1.08 (inactive),-2.74
CN(C)c1ccc(C(O)C2C=CC3C(=O)NC(=O)C3N2Nc2ccccn2)cc1 (stereo not given),-1.5 (inactive),0.201,0.85 (inactive),0.123 (inactive),-0.693 (inactive),0.408 (inactive),-0.888,-2.21 (inactive),-4.43 (inactive),-4.16
Cc1cc(C)c(C(O)C2C=CC3C(=O)N(c4ccccc4)C(=O)C3N2Nc2ccccc2F)c(C)c1 (stereo not given),-1.56 (inactive),-0.0111,1.33 (inactive),1.35 (inactive),-0.167 (inactive),1.32 (inactive),-0.855,-0.611 (inactive),-0.918 (inactive),-0.344
C=CCC(OC(C)=O)[C@@H]1[C@@H](N(Cc2ccc(-c3cccc(C(F)(F)F)c3)o2)C(=O)c2ccc(-c3ccccc3)cc2)c2cc(OCCCO)ccc2N1C(=O)Cc1ccc2ccccc2c1 (stereo not given in full),-0.75 (inactive),0.0451,0.702 (inactive),0.609 (inactive),0.191 (inactive),0.532 (inactive),0.0285,-1.34 (inactive),-1.69 (inactive),-0.791
CC(C)C(CO)N1C(=O)[C@@H]2C3C(=O)OCCC/C=C\[C@H]3OC23C=CCN(c2ccc4ccccc4c2)C(=O)[C@@H]13 (stereo not given in full),-0.546 (inactive),0.0533,1.03 (inactive),0.36 (inactive),0.204 (inactive),0.478 (inactive),-0.428,1.77 (inactive),0.767 (inactive),1.69
CC[C@@H]1C=C(C(=O)O)[C@H](c2ccc(C#N)cc2)N1S(=O)(=O)c1ccc(C)cc1,-0.29 (inactive),0.276,1.48 (inactive),0.544 (inactive),-0.158 (inactive),0.192 (inactive),-0.436,0.452 (inactive),-0.156 (inactive),-0.848
CC(C)[Si](C#CCCCC#N)(O[C@H](c1ccccc1)c1cn(Cc2ccccc2)nn1)C(C)C,1.99 (inactive),-0.253,1.05 (inactive),0.0907 (inactive),0.866 (inactive),0.137 (inactive),0.249,-0.502 (inactive),0.912 (inactive),0.536
C=CC[C@H](OC(=O)Nc1ccc(SC)cc1)c1ccc(O)c2ccccc12,-1.2 (inactive),0.27,29.5 (active),16.8 (active),2.22 (inactive),1.63 (inactive),0.76,-5.83 (inactive),-1.41 (inactive),-0.0589
CC(C)[Si]1(C(C)C)OCc2cc(-c3ccc(-c4ccc(Cl)c(Cl)c4)o3)nc(-c3ccccc3)c21,-0.618 (inactive),-0.0501,1.01 (inactive),0.394 (inactive),0.6 (inactive),0.138 (inactive),-0.106,0.237 (inactive),-1.35 (inactive),0.701
CCOC(=O)C[C@H]1[C@H](OC(=O)c2ccc(C(=O)c3ccccc3)cc2)[C@@H](NC(=O)c2ccc3ccccc3n2)c2cc(OCCCO)ccc2N1C(=O)Cc1ccc(OC)cc1,-1.61 (inactive),0.0782,-0.17 (inactive),0.313 (inactive),1.57 (inactive),0.802 (inactive),0.793,-1.71 (inactive),-0.298 (inactive),-0.856
CC(C)(C)OC(=O)CC[C@@]1(C(=O)NCC(O)CO)N=C(c2ccc(OCCCO)cc2)O[C@@H]1c1ccccc1CN=[N+]=[N-] (stereo not given in full),0.399 (inactive),0.258,25.3 (active),5.67 (inactive),0.814 (inactive),0.936 (inactive),0.906,1.18 (inactive),0.87 (inactive),0.416
CCCCN1CC=CC23O[C@@H]4/C=C\CCC(C)OC(=O)C4[C@H]2C(=O)N(CCCO)[C@@H]3C1=O (stereo not given in full),0.323 (inactive),0.0494,0.591 (inactive),-0.0611 (inactive),-0.23 (inactive),0.408 (inactive),-0.118,1.1 (inactive),-1.84 (inactive),0.861
CC(C)(C)OC(=O)COc1cccc(C(=O)CCN2CCOCC2)c1,0.922 (inactive),0.265,6.63 (inactive),1.21 (inactive),-0.481 (inactive),0.548 (inactive),0.202,-5.78 (inactive),1.09 (inactive),2.12
CCCC[C@@H](O)C1=C(COc2ccccc2)C[C@H]2C(=O)N(Cc3ccccc3)C(=O)[C@H]2[C@H]1CO,0.232 (inactive),-0.0564,13.9 (active),1.59 (inactive),-1.11 (inactive),0.967 (inactive),-0.326,-0.77 (inactive),-0.286 (inactive),-0.695
CCOC(=O)C[C@H]1[C@H](OC(=O)c2ccccc2-c2ccccc2)[C@@H](NC(=O)c2ccc3ccccc3n2)c2cc(OCCCO)ccc2N1C(=O)Cc1ccc(OC)cc1,-0.783 (inactive),0.0986,5.91 (inactive),1.11 (inactive),-0.0433 (inactive),0.549 (inactive),-0.303,0.0348 (inactive),1.25 (inactive),0.76
C=C(/C(=C/C[C@H](OC(C)=O)c1ccc(CO)o1)c1cnc2ccccc2c1)C(C)C,-0.0554 (inactive),0.215,3.56 (inactive),0.625 (inactive),0.589 (inactive),0.0124 (inactive),0.38,-0.306 (inactive),-0.246 (inactive),-0.219
COc1ccc([Si](C)(C)[C@@H]2[C@@H](CC(=O)N3CCC[C@H]3CO)O[C@]3(C(=O)N(Cc4cccc(N5C(=O)COc6ccccc65)c4)c4ccccc43)[C@H]2C)cc1,-0.194 (inactive),0.0005,3.76 (inactive),1.41 (inactive),-1.47 (inactive),0.646 (inactive),0.324,2.66 (inactive),1.74 (inactive),4.12
COCCOC(=O)N1C(=O)[C@@]2(c3cc(C#CCCO)ccc31)[C@H](c1ccc(OCCO)cc1)N1[C@H](c3ccccc3)[C@H](c3ccccc3)OC(=O)[C@H]1[C@@H]2C(=O)Nc1nc2ccccc2s1,-0.0929 (inactive),0.181,3.74 (inactive),1.5 (inactive),0.258 (inactive),0.678 (inactive),-0.115,1.58 (inactive),1.26 (inactive),1.43
CCCC[C@@H](O)C1=C(COC)C[C@H]2C(=O)N(C)C(=O)[C@H]2[C@H]1CO,2.54 (inactive),0.218,-0.179 (inactive),-1.31 (inactive),-1.12 (inactive),-2.19 (inactive),1.59,-0.342 (inactive),0.564 (inactive),0.819
C=CCNC(=O)[C@@H]1[C@H]2C(=O)O[C@H](c3ccccc3)[C@H](c3ccccc3)N2[C@H](c2ccccc2OCCO)[C@@]12C(=O)N(C(=O)OCCOC)c1ccc(C#CC3(O)CCCCCC3)cc12,0.592 (inactive),0.038,1.95 (inactive),2.02 (inactive),0.167 (inactive),0.996 (inactive),0.152,1.09 (inactive),0.906 (inactive),0.337
